Consider nine compounds from PubChem BioAssay (NCI).

Compounds without any hit were thinned out: in the full panel of roughly 83,000, 20% have a hit.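 Treatment: one concentration, 48 hours, 96-well format. Scoring: percent growth, with anything below 10 considered active.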 Unmarked numbers belong to inactive results. The source made the active and inactive calls.

Among the test systems are RPMI-8226 leukemia; OVCAR-8 ovarian; OVCAR-5 ovarian; OVCAR-4 ovarian; SK-OV-3 ovarian; IGROV1 ovarian; OVCAR-3 ovarian; HS 578T breast; NCI/ADR-RES ovarian; T-47D breast; BT-549 breast; MDA-MB-435 melanoma; SW-620 colon; MCF7 breast; HCT-116 colon; KM12 colon; HCC-2998 colon.
Holding throughout (test): NCI-60 one-dose screen, 48 h (100 = growth as untreated, 0 = no growth, -100 = all killed)
Common to all, as to details: 10 µM unless noted

Turning to `COc1ccc(OC)c(NC(=O)c2cc(S(=O)(=O)N3CCc4ccccc43)ccc2OC)c1`, the growth with RPMI-8226 leukemia was 82.6%; with OVCAR-8 ovarian, 75.5%; with OVCAR-5 ovarian, 89.8%; in the assay on OVCAR-4 ovarian, 94.2%; in the assay on SK-OV-3 ovarian, 92.6%; with IGROV1 ovarian it was -39.9% (active). Also, the growth was 112% with OVCAR-3 ovarian; -43.4% (active) in the assay on HS 578T breast; 94.3% in the assay on NCI/ADR-RES ovarian; 93.4% with T-47D breast; 104% in the assay with BT-549 breast; 96.1% with MDA-MB-435 melanoma. For the same compound, the growth with SW-620 colon was 96.7%; in the assay on MCF7 breast, 113%; in the assay with HCT-116 colon, 72.2%; with KM12 colon, 111%.
In the case of `O=C(CN1CCN(c2cc3c(cc2F)c(=O)c(C(=O)O)cn3C2CC2)CC1)Nc1ccc(C(=O)/C=C/c2ccccc2)cc1`, the growth is 2.45% (active) in the assay with RPMI-8226 leukemia; 6.3% (active) in the assay with OVCAR-8 ovarian; 82.6% in the assay on OVCAR-5 ovarian; 86.4% with OVCAR-4 ovarian; 93.6% in the assay with SK-OV-3 ovarian; 42.9% with IGROV1 ovarian. Moreover, the growth was 54.9% with OVCAR-3 ovarian; 51.9% in the assay on HS 578T breast; 93.5% in the assay on NCI/ADR-RES ovarian; 85.1% in the assay on T-47D breast; 19.2% in the assay on MDA-MB-435 melanoma; 41% in the assay with SW-620 colon. Besides, the growth is 12.5% in the assay with MCF7 breast, -83.6% (active) in the assay with HCT-116 colon, 70.1% with HCC-2998 colon and 25.3% with KM12 colon.
For `CC(=O)c1cc(C(=O)c2ccc3c(c2)Sc2ccccc2N3)c2cc(C)ccn12`, the growth with RPMI-8226 leukemia is 12.3%; with OVCAR-8 ovarian it was 4.39% (active); in the assay with OVCAR-5 ovarian, 41.2%; in the assay with OVCAR-4 ovarian it was 38.1%; in the assay with SK-OV-3 ovarian it was 16.6%; with IGROV1 ovarian it was 27.8%. The growth in the assay with OVCAR-3 ovarian is -14.3% (active); in the assay with HS 578T breast, 14.5%; with NCI/ADR-RES ovarian, 12.1%; with T-47D breast, 61.7%; in the assay on BT-549 breast it was -13.9% (active); in the assay with MDA-MB-435 melanoma it was -19.7% (active). Further, the growth with SW-620 colon is 22.4%; in the assay with HCT-116 colon it was -23.6% (active); with HCC-2998 colon it was 23.2%; with KM12 colon, 5.18% (active).
Turning to `O=C(C[N+](=O)[O-])c1ccc(Cl)cc1`, the growth with RPMI-8226 leukemia was 100%; in the assay with OVCAR-8 ovarian it was 116%; in the assay with OVCAR-5 ovarian it was 110%; with OVCAR-4 ovarian, 111%; in the assay on SK-OV-3 ovarian, 113%; in the assay on OVCAR-3 ovarian it was 113%. The growth with HS 578T breast is 100%; with NCI/ADR-RES ovarian it was 109%; in the assay with T-47D breast, 113%; in the assay with BT-549 breast it was 102%; in the assay with MDA-MB-435 melanoma, 114%; in the assay with SW-620 colon, 106%. Besides, the growth with MCF7 breast is 100%; with HCT-116 colon, 101%; in the assay on HCC-2998 colon it was 110%; in the assay on KM12 colon, 109%.
`c1ccc([P+](CCC[P+](c2ccccc2)(c2ccccc2)c2ccccc2)(c2ccccc2)c2ccccc2)cc1`: the growth was 1.19% (active) in the assay on RPMI-8226 leukemia; 70.6% in the assay with OVCAR-8 ovarian; 89.7% in the assay on OVCAR-5 ovarian; 66.7% in the assay on OVCAR-4 ovarian; 93.2% with SK-OV-3 ovarian; 59.1% in the assay on IGROV1 ovarian. Also, the growth in the assay with OVCAR-3 ovarian was 54.1%; with HS 578T breast, 94.8%; in the assay with NCI/ADR-RES ovarian, 104%; with T-47D breast it was 45.2%; with BT-549 breast it was 75.9%; in the assay on MDA-MB-435 melanoma it was 38.6%. Further, the growth in the assay with SW-620 colon is 85.4%; in the assay on HCT-116 colon, 67.5%; in the assay on HCC-2998 colon, 48.1%; in the assay on KM12 colon, 45.5%.
Take `CCOC(=O)c1cc(/C(=N\O)c2cc(OC)c(OC)c(OC)c2)n2c(C)cccc12`: the growth in the assay on RPMI-8226 leukemia was 41.5%; in the assay with OVCAR-8 ovarian, 54.3%; with OVCAR-5 ovarian, 73.2%; with OVCAR-4 ovarian it was 54.1%; in the assay with IGROV1 ovarian it was 52.5%; in the assay with OVCAR-3 ovarian, 15.7%. In addition, the growth is 12.4% with HS 578T breast; 29.3% with NCI/ADR-RES ovarian; 27.7% in the assay with T-47D breast; 19.4% in the assay with BT-549 breast; -10.2% (active) in the assay with MDA-MB-435 melanoma; 23.3% with SW-620 colon. Also, the growth was 17.1% with MCF7 breast, 27.2% with HCT-116 colon, 70.8% in the assay on HCC-2998 colon and 27.9% in the assay on KM12 colon.
Turning to `CN(C)c1ccc(-c2ccc(-c3ccc(C(=N)N)cn3)o2)cc1`, the growth with OVCAR-8 ovarian is -54.7% (active); in the assay with OVCAR-5 ovarian, -25% (active); in the assay with OVCAR-4 ovarian, -17.3% (active); in the assay on SK-OV-3 ovarian, -24.4% (active); in the assay on IGROV1 ovarian it was -26.8% (active); in the assay on OVCAR-3 ovarian it was -96.7% (active). Besides, the growth in the assay on HS 578T breast is -19.7% (active); in the assay with NCI/ADR-RES ovarian, 22.5%; in the assay on T-47D breast it was -68.2% (active); in the assay on BT-549 breast, -11.8% (active); with MDA-MB-435 melanoma, -84.2% (active); in the assay with SW-620 colon, -72.6% (active). The growth is -38.1% (active) in the assay on MCF7 breast, -62.4% (active) in the assay on HCT-116 colon, -73.5% (active) in the assay with HCC-2998 colon and -97% (active) in the assay on KM12 colon.
In the case of `COc1cccc(C2CC(=O)Nc3c2c(C)nn3-c2nc3ccccc3[nH]2)c1OC` (configuration not stated), the growth is 70.4% with RPMI-8226 leukemia; 55% in the assay with OVCAR-8 ovarian; 114% in the assay on OVCAR-5 ovarian; 74.4% in the assay with OVCAR-4 ovarian; 79.9% in the assay with SK-OV-3 ovarian; 74% with OVCAR-3 ovarian. Further, the growth with NCI/ADR-RES ovarian is 73.2%; in the assay with T-47D breast, 64.5%; with BT-549 breast, 87.1%; in the assay with MDA-MB-435 melanoma, 58.5%; in the assay with SW-620 colon, 77.1%; in the assay on MCF7 breast it was 62.5%. The growth is 36.2% with HCT-116 colon, 120% with HCC-2998 colon and 67.9% in the assay with KM12 colon.
Consider `Cc1ccc(C(=O)c2sc3nc4c(cc3c2N)CCCC4)c(C)c1`, for which the growth with RPMI-8226 leukemia is -12.3% (active); with OVCAR-8 ovarian it was 17.5%; in the assay on OVCAR-5 ovarian, 47.2%; with OVCAR-4 ovarian it was 39.8%; with IGROV1 ovarian, 41.4%; with OVCAR-3 ovarian, 12%. In addition, the growth is 13.9% in the assay with NCI/ADR-RES ovarian; 35.4% with T-47D breast; 55.8% with BT-549 breast; -44.5% (active) in the assay on MDA-MB-435 melanoma; 30.3% in the assay with SW-620 colon; 21% with MCF7 breast. Besides, the growth in the assay with HCT-116 colon was 25.3%; in the assay with HCC-2998 colon, 39.6%; in the assay with KM12 colon, 33.9%.
